{
  "source": "PubChem BioAssay",
  "key": {"[1]": {"system": "Plasmodium falciparum Sir2 (PF13_0152, Sir2A)", "test": "pfSir2 binders on small-molecule microarrays, primary screen, biochemical, small-molecule microarray, 635 nm fluorescence (AID 1098);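 also: score merges spot fluorescence intensity with its signal-to-noise ratio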", "conditions": "small-molecule microarray binding, fluorescence 635 nm; higher = more signal"}, "[2]": {"test": "small-molecule microarray binders of probe aDKK1, primary screen, biochemical, biotinylated probe, 635/667 nm fluorescence (AID 1099);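 also: score merges 667nm spot fluorescence with signal to noise across triplicate slides; reference of the scale not given here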", "conditions": "higher = more signal"}, "[3]": {"test": "small-molecule microarray binders of probe aCHRDL2, primary screen, biochemical, biotinylated probe, 635/667 nm fluorescence (AID 1100)", "conditions": "higher = more signal"}, "[4]": {"test": "splicing luciferase reporter signal modulators, primary screen, spliceosome inhibition project, cell-based, HEK293, splice +/- reporter (AID 1101);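 also: HEK293 cells carrying a splicing-competent luciferase reporter gene; test concentration not given here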", "conditions": "luminescence, 24 h, higher = more signal, called active from +8 up or from −8 down"}, "[5]": {"target": "Fibroblast growth factor 10 (Homo sapiens) (UniProt O15520)", "sequence (O15520 whole entry, looked up)": "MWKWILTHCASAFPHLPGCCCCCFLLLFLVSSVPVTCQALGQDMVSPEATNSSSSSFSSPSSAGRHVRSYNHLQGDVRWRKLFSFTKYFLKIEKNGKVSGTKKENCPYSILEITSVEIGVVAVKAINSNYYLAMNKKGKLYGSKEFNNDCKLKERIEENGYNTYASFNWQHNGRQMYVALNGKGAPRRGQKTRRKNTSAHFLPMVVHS", "test": "FGF10 binders on small-molecule microarrays, primary screen, biochemical, small-molecule microarray, 635 nm fluorescence (AID 1102)", "conditions": "FGF10 binding, fluorescence 635 nm, higher = more signal"}, "[6]": {"system": "glycogen synthase kinase-3 (GSK3A per assay name; protocol says GSK3B)", "test": "GSK3 binders on small-molecule microarrays, primary screen, biochemical, small-molecule microarray, 635 nm fluorescence, GSK3A (AID 1103); also: the record names both GSK3A and GSK3B", "conditions": "small-molecule microarray binding, fluorescence 635 nm; higher = more signal"}, "[7]": {"target": "Epidermal growth factor receptor (Homo sapiens) (UniProt P00533)", "sequence (P00533 whole entry, looked up)": "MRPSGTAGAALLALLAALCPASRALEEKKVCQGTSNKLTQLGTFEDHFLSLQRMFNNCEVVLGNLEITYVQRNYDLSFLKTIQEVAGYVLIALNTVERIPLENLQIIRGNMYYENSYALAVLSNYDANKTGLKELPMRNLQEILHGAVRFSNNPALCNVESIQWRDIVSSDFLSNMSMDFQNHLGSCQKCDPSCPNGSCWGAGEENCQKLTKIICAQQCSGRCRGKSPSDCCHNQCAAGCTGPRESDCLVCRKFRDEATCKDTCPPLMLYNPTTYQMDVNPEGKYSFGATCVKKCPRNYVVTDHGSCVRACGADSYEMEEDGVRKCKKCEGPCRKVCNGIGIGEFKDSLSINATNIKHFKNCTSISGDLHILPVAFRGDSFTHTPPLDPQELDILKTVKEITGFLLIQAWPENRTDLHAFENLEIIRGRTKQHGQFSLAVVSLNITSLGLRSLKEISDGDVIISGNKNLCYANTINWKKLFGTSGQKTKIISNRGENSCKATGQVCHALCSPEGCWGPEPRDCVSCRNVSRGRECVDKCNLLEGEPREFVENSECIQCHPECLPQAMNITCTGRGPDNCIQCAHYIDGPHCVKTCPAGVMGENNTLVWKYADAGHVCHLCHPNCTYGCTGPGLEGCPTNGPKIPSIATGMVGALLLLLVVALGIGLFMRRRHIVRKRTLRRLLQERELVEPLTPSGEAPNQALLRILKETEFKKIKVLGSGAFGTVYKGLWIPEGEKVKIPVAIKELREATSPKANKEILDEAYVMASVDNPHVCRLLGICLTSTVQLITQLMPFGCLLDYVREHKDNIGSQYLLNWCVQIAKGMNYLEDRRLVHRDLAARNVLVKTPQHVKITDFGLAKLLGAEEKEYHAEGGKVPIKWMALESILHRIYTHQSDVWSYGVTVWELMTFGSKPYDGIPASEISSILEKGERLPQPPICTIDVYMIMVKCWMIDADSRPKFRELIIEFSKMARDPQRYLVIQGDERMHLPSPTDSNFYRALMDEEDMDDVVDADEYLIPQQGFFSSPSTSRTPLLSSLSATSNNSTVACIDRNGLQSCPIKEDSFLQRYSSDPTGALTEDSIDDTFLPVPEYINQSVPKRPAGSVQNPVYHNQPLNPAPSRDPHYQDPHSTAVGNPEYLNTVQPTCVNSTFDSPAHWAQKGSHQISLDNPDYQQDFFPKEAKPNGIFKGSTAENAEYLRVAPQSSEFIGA", "test": "EGFR binders on small-molecule microarrays, primary screen, biochemical, small-molecule microarray, 635 nm fluorescence (AID 1104);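 also: score merges 667 nm emission intensity with spot signal to noise over triplicate slides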", "conditions": "EGFR binding, higher = more signal"}, "[8]": {"target": "Follistatin-related protein 3 (Homo sapiens) (UniProt O95633)", "sequence (O95633 whole entry, looked up)": "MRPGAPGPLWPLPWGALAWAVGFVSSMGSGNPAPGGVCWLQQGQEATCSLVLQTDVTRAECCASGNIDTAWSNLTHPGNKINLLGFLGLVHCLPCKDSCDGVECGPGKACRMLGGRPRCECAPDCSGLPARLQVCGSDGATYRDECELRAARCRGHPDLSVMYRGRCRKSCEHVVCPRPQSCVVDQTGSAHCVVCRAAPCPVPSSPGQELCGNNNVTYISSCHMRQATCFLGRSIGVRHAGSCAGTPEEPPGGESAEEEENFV", "test": "FSTL3 binders on small-molecule microarrays, primary screen, biochemical, small-molecule microarray, 635 nm fluorescence (AID 1105);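 also: score merges emission near 667 nm and signal to noise per printed spot across three slides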", "conditions": "FSTL3 binding, higher = more signal"}, "[9]": {"target": "Dickkopf-related protein 1 (Homo sapiens) (UniProt O94907)", "sequence (O94907 whole entry, looked up)": "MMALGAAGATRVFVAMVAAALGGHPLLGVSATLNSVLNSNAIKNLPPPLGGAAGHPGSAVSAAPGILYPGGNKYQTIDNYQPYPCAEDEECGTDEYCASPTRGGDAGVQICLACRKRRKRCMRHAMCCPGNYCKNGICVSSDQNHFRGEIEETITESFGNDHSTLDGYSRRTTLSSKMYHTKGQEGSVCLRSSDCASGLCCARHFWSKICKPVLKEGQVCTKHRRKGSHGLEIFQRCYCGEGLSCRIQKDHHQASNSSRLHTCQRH", "test": "DKK1 binders on small-molecule microarrays, primary screen, biochemical, small-molecule microarray, 635 nm fluorescence scan (AID 1106);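 also: score merges emission near 667 nm with signal to noise over three replicate slides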", "conditions": "DKK1 binding, higher = more signal"}, "[10]": {"system": "Inhibin beta A chain (activin A)", "test": "INHBA (activin A) binders on microarrays, primary screen, biochemical, small-molecule microarray, 635 nm fluorescence scan (AID 1107);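 also: mouse activin A protein probed at 4.33 µg/mL on printed slides; score merges bound-protein fluorescence near 667 nm with spot signal-to-noise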", "conditions": "small-molecule microarray binding, higher = more signal"}},
  "note": "Active and inactive are the calls of the source.",
  "data": [
    {"compound": "O=C1O[C@@H](c2ccccc2)[C@@H](c2ccccc2)N2[C@@H](c3ccc(O)cc3)[C@]3(C(=O)Nc4ccc(C#CCCO)cc43)[C@@H](C(=O)Nc3nc4ccccc4s3)[C@H]12", "values": [
      {"measurement": "composite z-score", "setting": "[1]", "value": 0.94},
      {"measurement": "composite z-score", "setting": "[2]", "value": 0.0179},
      {"measurement": "composite z-score", "setting": "[3]", "value": 0.376},
      {"measurement": "z-score", "setting": "[4]", "value": "0.344 (inactive)"},
      {"measurement": "composite z-score", "setting": "[5]", "value": 1.17},
      {"measurement": "composite z-score", "setting": "[6]", "value": 1.13},
      {"measurement": "composite z-score", "setting": "[7]", "value": 0.214},
      {"measurement": "composite z-score", "setting": "[8]", "value": 0.545},
      {"measurement": "composite z-score", "setting": "[9]", "value": -0.17},
      {"measurement": "composite z-score", "setting": "[10]", "value": 0.0507}
    ]},
    {"compound": "C=CCOC(=O)[C@@H]1[C@H]2C(=O)O[C@H](c3ccccc3)[C@H](c3ccccc3)N2[C@H](c2ccc(OCCOC(=O)[C@H]3C[C@H]4C(=O)N[C@@H](CCCC[N+](C)(C)C)C(=O)N4[C@H]3c3ccc(O)cc3)cc2)[C@@]12C(=O)Nc1ccc(I)cc12", "values": [
      {"measurement": "composite z-score", "setting": "[1]", "value": 1.6},
      {"measurement": "composite z-score", "setting": "[2]", "value": -0.144},
      {"measurement": "composite z-score", "setting": "[3]", "value": -0.248},
      {"measurement": "z-score", "setting": "[4]", "value": "-0.178 (inactive)"},
      {"measurement": "composite z-score", "setting": "[5]", "value": 1.46},
      {"measurement": "composite z-score", "setting": "[6]", "value": 1.33},
      {"measurement": "composite z-score", "setting": "[7]", "value": 1.18},
      {"measurement": "composite z-score", "setting": "[8]", "value": 1.51},
      {"measurement": "composite z-score", "setting": "[9]", "value": 1.03},
      {"measurement": "composite z-score", "setting": "[10]", "value": 0.467}
    ]},
    {"compound": "COC(=O)[C@@]1(Cc2ccc(OC)cc2)[C@H]2c3cc(C(=O)N(C)C)n(CCc4c[nH]c5ccc(O)cc45)c3C[C@H]2CN1C(=O)c1ccccc1", "values": [
      {"measurement": "composite z-score", "setting": "[1]", "value": 1.06},
      {"measurement": "composite z-score", "setting": "[2]", "value": 1.43},
      {"measurement": "composite z-score", "setting": "[3]", "value": 0.984},
      {"measurement": "z-score", "setting": "[4]", "value": "-1.65 (inactive)"},
      {"measurement": "composite z-score", "setting": "[5]", "value": 0.934},
      {"measurement": "composite z-score", "setting": "[6]", "value": 1.12},
      {"measurement": "composite z-score", "setting": "[7]", "value": 0.562},
      {"measurement": "composite z-score", "setting": "[8]", "value": 1.23},
      {"measurement": "composite z-score", "setting": "[9]", "value": -0.509},
      {"measurement": "composite z-score", "setting": "[10]", "value": 1.26}
    ]},
    {"compound": "COc1ccc(NC(=O)O[C@H]2[C@H](OC(=O)Nc3ccc4c(c3)OCO4)[C@@H](OC(=O)Nc3ccc4c(c3)OCO4)[C@@H](OC)O[C@@H]2CO)cc1", "values": [
      {"measurement": "composite z-score", "setting": "[1]", "value": 1.61},
      {"measurement": "composite z-score", "setting": "[2]", "value": 0.0898},
      {"measurement": "composite z-score", "setting": "[3]", "value": 0.0398},
      {"measurement": "z-score", "setting": "[4]", "value": "1.27 (inactive)"},
      {"measurement": "composite z-score", "setting": "[5]", "value": 1.11},
      {"measurement": "composite z-score", "setting": "[6]", "value": 1.29},
      {"measurement": "composite z-score", "setting": "[7]", "value": 0.0699},
      {"measurement": "composite z-score", "setting": "[8]", "value": 0.516},
      {"measurement": "composite z-score", "setting": "[9]", "value": 0.0542},
      {"measurement": "composite z-score", "setting": "[10]", "value": 0.774}
    ]},
    {"compound": "CC(C)CCC[C@@H](C)[C@H]1CC[C@@]2(C)C3=C(CC[C@]12C)[C@@]1(C)CC[C@H](OC(=O)c2ccc(Br)cc2)C(C)(C)C1CC3", "note": "(stereo not given in full)", "values": [
      {"measurement": "composite z-score", "setting": "[1]", "value": 0.27},
      {"measurement": "composite z-score", "setting": "[2]", "value": -0.153},
      {"measurement": "composite z-score", "setting": "[3]", "value": -0.331},
      {"measurement": "z-score", "setting": "[4]", "value": "-1.13 (inactive)"},
      {"measurement": "composite z-score", "setting": "[5]", "value": 0.609},
      {"measurement": "composite z-score", "setting": "[6]", "value": 0.55},
      {"measurement": "composite z-score", "setting": "[7]", "value": 0.593},
      {"measurement": "composite z-score", "setting": "[8]", "value": 0.506},
      {"measurement": "composite z-score", "setting": "[9]", "value": 0.391},
      {"measurement": "composite z-score", "setting": "[10]", "value": 0.26}
    ]},
    {"compound": "C[C@H]1C2=C3C(CC[C@H]4C(OCc5ccc(F)cc5C(F)(F)F)OC[C@](C)([C@@H]34)N(C(=O)OC(C)(C)C)C2)C2COC(=O)OCC21", "note": "(stereo not given in full)", "values": [
      {"measurement": "composite z-score", "setting": "[1]", "value": 0.0559},
      {"measurement": "composite z-score", "setting": "[2]", "value": 0.457},
      {"measurement": "composite z-score", "setting": "[3]", "value": 1.28},
      {"measurement": "z-score", "setting": "[4]", "value": "-0.848 (inactive)"},
      {"measurement": "composite z-score", "setting": "[5]", "value": 0.0151},
      {"measurement": "composite z-score", "setting": "[6]", "value": 0.987},
      {"measurement": "composite z-score", "setting": "[7]", "value": 0.0472},
      {"measurement": "composite z-score", "setting": "[8]", "value": 0.768},
      {"measurement": "composite z-score", "setting": "[9]", "value": -0.648},
      {"measurement": "composite z-score", "setting": "[10]", "value": 0.572}
    ]},
    {"compound": "C[C@@H]1ON(c2ccc(C(=O)OC(C)(C)C)cc2)[C@H](c2ccc(Br)cc2)[C@H]1C(=O)N1C(=O)OC[C@H]1Cc1ccccc1", "values": [
      {"measurement": "composite z-score", "setting": "[1]", "value": 0.992},
      {"measurement": "composite z-score", "setting": "[2]", "value": -0.0749},
      {"measurement": "composite z-score", "setting": "[3]", "value": -0.17},
      {"measurement": "z-score", "setting": "[4]", "value": "-0.65 (inactive)"},
      {"measurement": "composite z-score", "setting": "[5]", "value": 1.17},
      {"measurement": "composite z-score", "setting": "[6]", "value": 1.31},
      {"measurement": "composite z-score", "setting": "[7]", "value": 0.701},
      {"measurement": "composite z-score", "setting": "[8]", "value": 1.21},
      {"measurement": "composite z-score", "setting": "[9]", "value": 1.11},
      {"measurement": "composite z-score", "setting": "[10]", "value": -0.109}
    ]},
    {"compound": "NC(N)=NCc1cn(CCc2c[nH]c3ccccc23)nn1", "values": [
      {"measurement": "composite z-score", "setting": "[1]", "value": 0.689},
      {"measurement": "composite z-score", "setting": "[2]", "value": 0.0191},
      {"measurement": "composite z-score", "setting": "[3]", "value": -0.865},
      {"measurement": "z-score", "setting": "[4]", "value": "-0.443 (inactive)"},
      {"measurement": "composite z-score", "setting": "[5]", "value": 0.479},
      {"measurement": "composite z-score", "setting": "[6]", "value": 1.18},
      {"measurement": "composite z-score", "setting": "[7]", "value": 0.699},
      {"measurement": "composite z-score", "setting": "[8]", "value": 1.12},
      {"measurement": "composite z-score", "setting": "[9]", "value": 1.6},
      {"measurement": "composite z-score", "setting": "[10]", "value": 0.307}
    ]}
  ]
}
